We go through 19 compounds from PubChem BioAssay (NCI).

Among the test systems are NCI-H23 lung; NCI-H226 lung; NCI-H322M lung; NCI-H460 lung; HOP-92 NSCLC; A549/ATCC NSCLC; 786-0 renal; HOP-62 NSCLC; NCI-H522 lung; COLO 205 colon.
Test in all cases: NCI-60 one-dose screen, 48 h (100 = growth as untreated, 0 = no growth, -100 = all killed)
What all share (conditions): 10 µM unless noted

Molecules are shown by their SMILES. Compounds without any hit were thinned out: in the full panel of roughly 83,000, 20% have a hit.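 For each line, cells grew in 96-well plates with the test compound present at a single concentration for 48 hours.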 Values without a mark were called inactive. The source made the active and inactive calls. Rule for the calls: active = growth percent below 10; inactive = the rest.

`COc1ccc2[nH]cc(-c3nc(-c4c[nH]c5ncccc45)cs3)c2c1`: the growth is 48.3% in the test with NCI-H23 lung; 53.2% in the test with NCI-H226 lung; 44.5% in the test on NCI-H322M lung; 21.8% with NCI-H460 lung; 25.9% in the test on HOP-92 NSCLC; 22.4% with A549/ATCC NSCLC. For the same compound, the growth with 786-0 renal is 16.2%.
On to `CC(=O)OC[C@]12CC[C@@H](/C(C)=N/O)[C@@H]1[C@H]1CC[C@@H]3[C@@]4(C)CCCNC(C)(C)[C@@H]4CC[C@@]3(C)[C@]1(C)CC2`, for which the growth is 86.2% with NCI-H23 lung; 90.7% with NCI-H322M lung; 85.2% with HOP-62 NSCLC; 84.5% with NCI-H460 lung; 66.9% with HOP-92 NSCLC; 83.8% in the test on NCI-H522 lung. For the same compound, the growth in the test on A549/ATCC NSCLC is 64.6%; in the test on 786-0 renal, 73.5%; in the test on COLO 205 colon it was 75.8%.
In the case of `COc1ccccc1-n1cnc(N)c1C(=O)c1cc(OC)c(OC)c(OC)c1`, the growth with NCI-H23 lung was 70%; with NCI-H322M lung, 81.4%; in the test with HOP-62 NSCLC, 52.8%; with NCI-H460 lung it was 14.5%; in the test with HOP-92 NSCLC it was 70.3%; in the test with A549/ATCC NSCLC, 47.9%. Also, the growth with 786-0 renal was 37.9%; in the test with COLO 205 colon, 66.1%.
As to `Cc1cc(Cl)nc(N(CCNc2ccnc3cc(Cl)ccc23)Cc2ccco2)n1`, the growth was 45.6% in the test with NCI-H23 lung; 70.6% in the test with NCI-H322M lung; 25.6% in the test on HOP-62 NSCLC; 31.7% with NCI-H460 lung; 57% in the test on HOP-92 NSCLC; 53.2% in the test on NCI-H522 lung. The growth in the test on A549/ATCC NSCLC is 60.6%; with 786-0 renal, -9.46% (active); in the test on COLO 205 colon, 50.9%.
For the compound `CCN1CCN(C(=O)[C@]23CCC(C)(C)C[C@@H]2C2=CC[C@@H]4[C@@]5(C)C/C(=C/c6ccncc6)C(=O)C(C)(C)[C@@H]5CC[C@@]4(C)[C@]2(C)CC3)CC1`, the growth in the test on NCI-H23 lung was -7.07% (active); in the test with NCI-H322M lung, 27%; with HOP-62 NSCLC, -66.9% (active); in the test on HOP-92 NSCLC it was -11% (active); in the test with NCI-H522 lung, -59% (active); with A549/ATCC NSCLC, 4.33% (active). Moreover, the growth in the test with 786-0 renal is -73.6% (active); in the test on COLO 205 colon, -15.3% (active).
With `C=C(C)[C@@H]1CC[C@]2(C(=O)NNC(=O)c3cccnc3)CC[C@]3(C)[C@H](CC[C@@H]4[C@@]5(C)CCCNC(C)(C)[C@@H]5CC[C@]43C)[C@@H]12`, the growth is 84.4% with NCI-H23 lung; 101% in the test on NCI-H322M lung; 84.9% with HOP-62 NSCLC; 95.9% in the test on NCI-H460 lung; 50.5% in the test with HOP-92 NSCLC; 99.4% with NCI-H522 lung. In addition, the growth in the test with A549/ATCC NSCLC was 71.6%; in the test with 786-0 renal, 94.8%; in the test on COLO 205 colon, 20.6%.
As to `CCc1ccc(-c2ccc(Nc3ccccc3)nn2)cc1S(N)(=O)=O`, the growth in the test with NCI-H23 lung was 86%; in the test with NCI-H322M lung, 107%; with HOP-62 NSCLC, 92.9%; in the test with NCI-H460 lung, 51.2%; in the test on HOP-92 NSCLC, 80.2%; with NCI-H522 lung, 71.5%. The growth was 80.5% in the test with A549/ATCC NSCLC, 94.3% in the test on 786-0 renal and 94.8% in the test on COLO 205 colon.
As for `COC(=O)[C@]12CC[C@@H](C(C)=O)[C@@H]1[C@H]1CC[C@@H]3[C@@]4(C)C/C(=C/c5cccnc5)C(=O)C(C)(C)[C@@H]4CC[C@@]3(C)[C@]1(C)CC2`, the growth with NCI-H23 lung was 53.2%; in the test with NCI-H322M lung it was 93.9%; in the test on HOP-62 NSCLC it was 103%; in the test with NCI-H460 lung, 70.9%; with HOP-92 NSCLC, 66.7%; in the test with NCI-H522 lung, 47.5%. Besides, the figures for the growth in the test with A549/ATCC NSCLC, with 786-0 renal and with COLO 205 colon were 51.4%, 84.9% and 82.5%, respectively.
For the compound `C=COCCCCCCCCCCCCCCCCCC`, the growth in the test with NCI-H23 lung is 101%; in the test on NCI-H322M lung it was 137%; with HOP-62 NSCLC, 108%; with NCI-H460 lung it was 107%; in the test on HOP-92 NSCLC, 75.6%; in the test on NCI-H522 lung it was 97.5%. Also, the growth in the test on A549/ATCC NSCLC was 79.5%; in the test with 786-0 renal, 102%; in the test with COLO 205 colon it was 104%.
On to `C=C(C)[C@@H]1CC[C@]2(c3nnc(-c4ccncc4)o3)CC[C@]3(C)[C@H](CC[C@@H]4[C@@]5(C)CCC(=O)NC(C)(C)[C@@H]5CC[C@]43C)[C@@H]12`, for which the growth with NCI-H23 lung is 94.7%; in the test on NCI-H322M lung, 94.3%; with HOP-62 NSCLC it was 97.9%; in the test with NCI-H460 lung, 98.5%; with HOP-92 NSCLC it was 71.9%; in the test on NCI-H522 lung, 93.9%. Also, the growth with A549/ATCC NSCLC is 92.8%; in the test with 786-0 renal, 96.2%; in the test on COLO 205 colon, 109%.
Turning to `C[C@@H]1CCCCCCCCC[C@H](O)C(=O)C[C@@H](SC[C@@H](O)C(=O)O)C(=O)O1`, the growth is 96.5% in the test with NCI-H23 lung; 116% with NCI-H322M lung; 97.5% with HOP-62 NSCLC; 108% with NCI-H460 lung; 90.8% with HOP-92 NSCLC; 66.4% in the test with NCI-H522 lung. For the same compound, the growth in the test with A549/ATCC NSCLC is 85.8%; with 786-0 renal it was 85.7%; in the test with COLO 205 colon it was 117%.
As for `COc1ccc(-n2c(/C=C/c3ccc(O)c(OC)c3)cc(/C=C/c3ccc(O)c(OC)c3)nc2=O)cc1`, the growth in the test on NCI-H23 lung is 42.5%; in the test on NCI-H322M lung, 83.6%; in the test on HOP-62 NSCLC, 63.4%; in the test with NCI-H460 lung it was 78%; in the test on HOP-92 NSCLC it was 79.8%; with NCI-H522 lung, 29.3%. The values for the growth in the test with A549/ATCC NSCLC, with 786-0 renal and in the test with COLO 205 colon were 79.1%, 82.8% and 56.8%, respectively.
`NC1(N)C=CC2=C(C=C1)C1(N)C3=C(C=CC(N)(N)C=C3)N2C2(N)C3=C(C=CC(N)(N)C=C3)N1C1=C2C=CC(N)(N)C=C1`: the growth in the test with NCI-H23 lung was 79.5%; in the test on NCI-H322M lung, 99.8%; in the test on HOP-62 NSCLC, 89.8%; in the test with NCI-H460 lung, 94.6%; in the test with HOP-92 NSCLC, 70.3%; with NCI-H522 lung, 28.4%. Further, the growth with A549/ATCC NSCLC is 88.8%; in the test on 786-0 renal it was 84.3%; with COLO 205 colon, 104%.
With `Cc1cc(N=O)cc(C(C)(C)C)c1O`, the growth in the test on NCI-H23 lung is 97%; in the test on NCI-H322M lung, 95.6%; in the test with HOP-62 NSCLC, 90%; in the test with NCI-H460 lung, 101%; in the test with HOP-92 NSCLC it was 73%; with NCI-H522 lung it was 90.2%. For the same compound, the growth with A549/ATCC NSCLC is 73.5%; with 786-0 renal, 103%; in the test on COLO 205 colon, 92.3%.
As for `O=C1C=C(C(O)c2ccc(O)cc2)C(=O)c2ccccc21` (stereo unspecified), the growth was 89.2% in the test with NCI-H23 lung; 95.2% with NCI-H322M lung; 116% in the test on HOP-62 NSCLC; 107% with NCI-H460 lung; -2.83% (active) in the test with HOP-92 NSCLC; 92.8% in the test with NCI-H522 lung. The growth with A549/ATCC NSCLC is 104%; with 786-0 renal, 106%; with COLO 205 colon, 100%.
`CCNCCCn1c2c(c3ccc([N+](=O)[O-])cc3c1=O)C(=O)c1cc(OC)cnc1-2`: the growth in the test on NCI-H23 lung is -57.2% (active); with NCI-H322M lung, 2.15% (active); with HOP-62 NSCLC, -66.6% (active); in the test with NCI-H460 lung, -63% (active); with HOP-92 NSCLC it was -11.5% (active); in the test on NCI-H522 lung it was -16.1% (active). In addition, the growth in the test with A549/ATCC NSCLC was -81.8% (active); in the test on 786-0 renal, -91.7% (active); with COLO 205 colon, -30.9% (active).
As for `CN1CCN(CC#CCn2c3c(c4ccccc42)C[C@]2(C)[C@H]4CC[C@@H]5[C@H]6[C@H]7OC(=O)[C@@]6(CCC7(C)C)CC[C@@]5(C)[C@]4(C)CC[C@H]2C3(C)C)CC1`, the growth in the test with NCI-H23 lung was 92.7%; in the test on NCI-H322M lung, 106%; in the test on HOP-62 NSCLC, 95.2%; in the test on NCI-H460 lung, 98.6%; with HOP-92 NSCLC, 67.4%; in the test with NCI-H522 lung, 102%. The growth with A549/ATCC NSCLC is 58.6%; with 786-0 renal, 107%; in the test on COLO 205 colon it was 108%.
Consider `O=P(O)(c1ccccc1)c1ccccc1I`, for which the growth in the test with NCI-H23 lung was 96.4%; in the test on NCI-H322M lung it was 94.1%; in the test with HOP-62 NSCLC, 94.8%; in the test on NCI-H460 lung, 97.2%; in the test on HOP-92 NSCLC, 83.9%; in the test with A549/ATCC NSCLC it was 71.2%. For the same compound, the growth in the test on 786-0 renal was 109%; with COLO 205 colon, 107%.
In the case of `COC(=O)[C@]12CC[C@@H](C)[C@H](C)[C@@H]1C1=CC[C@@H]3[C@@]4(C)C[C@@H](OC(C)=O)[C@H](O)[C@@](C)(CO)[C@@H]4[C@H](O)C[C@@]3(C)[C@]1(C)CC2`, the growth with NCI-H23 lung is -82% (active); with NCI-H322M lung it was -93.2% (active); in the test on HOP-62 NSCLC, -89.8% (active); in the test with NCI-H460 lung it was -72.6% (active); in the test with HOP-92 NSCLC, -87.7% (active); in the test with NCI-H522 lung it was -90.3% (active). Moreover, the growth in the test on A549/ATCC NSCLC is -88.3% (active); in the test with 786-0 renal, -77.3% (active); in the test with COLO 205 colon it was -87.8% (active).
